Here are results for 17 compounds from PubChem BioAssay (EPA / NIEHS).

Where “and” joins values, the source holds several entries; their conditions need not be identical. Equal values may be shown once. Records with an inconclusive call do not appear. Where a structure was tested more than once in an assay, its records may differ in their call. Calls of active or inactive are those of the source. The calls were made as follows, unless noted: active = hit-call score of the fitted dose curve at least 0.9, where 1 is the maximum; inactive = score below 0.9.

Test [1] in a line: CCTE_Shafer_MEA_acute_per_network_burst_electrodes_number_mean: CCTE's Neural Acute Assay for Mean Number of Electrodes in a Network Burst, Shafer Lab (AID 2284021).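 Also: curves fitted for decreases only so hits reduce electrodes per burst.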 Put shortly: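 Percent change from baseline was computed as mean electrode count per network burst, comparing 40 min recordings before and during compound (0.03-40 uM) exposure. Cultures were rat cortical neurons at DIV 13 or 15, recorded on MEAs at 37 C with an adaptive 8x rms threshold.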

Test [2] in a line: CCTE_Shafer_MEA_acute_network_burst_percentage: CCTE's Neural Acute Assay for Percentage of Network Bursts, Shafer Lab (AID 2284022).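 Also: curves fitted for loss so actives lower network burst percentage.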 Put shortly: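 Network burst percentage (spikes in network bursts divided by total spikes) recorded at 37 C over 40 min baseline and 40 min after compound, 0.03-40 uM, in rat cortical cultures at DIV 13 or 15. Analysed as percent change from baseline versus DMSO.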

Test [3] is described as follows: CCTE_Shafer_MEA_acute_cross_correlation_area: CCTE's Neural Acute Assay for Area of Cross Correlation, Shafer Lab (AID 2284024).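 Also: area under pooled inter-electrode spike cross-correlation near zero lag as percent change from own baseline; curves fitted for loss of cross-correlation area so actives lower synchrony.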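 As to outcome: rat primary cortical neuron networks on 48-well MEA at DIV 13 or 15 with 40 min exposure.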 Put shortly:
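Percent change in well-wide cross-correlation area (window around zero lag) between 40 min baseline and 40 min post-compound recordings, 37 C; rat cortical cultures on MEA at DIV 13 or 15, dosed 0.03-40 uM, wells needing >/= 10 active electrodes.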

Test [4] is described as follows: CCTE_Shafer_MEA_acute_cross_correlation_HWHM: CCTE's Neural Acute Assay for Cross Correlation at Half Width at Half Maximum, Shafer Lab (AID 2284026).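 Also: percent change per well from pre-dose baseline in spike cross-correlogram half width; hits are a decrease in cross-correlogram half width relative to DMSO.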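 As to outcome: spontaneous network firing of rat primary cortical neurons on multiwell microelectrode arrays.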 In outline:
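Per-well percent change in cross-correlogram half width at half maximum, derived from 40-min recordings before and after compound (0.03-40 uM) at 37 C. Cultures were rat cortical neurons, DIV 13 or 15, with adaptive spike detection at 8x rms.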

Test [5] can be described thus: CCTE_Shafer_MEA_acute_synchrony_index: CCTE's Neural Acute Assay for Synchrony, Shafer Lab (AID 2284027).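 Also: network synchrony index of spontaneous spiking in primary rat cortical neurons on MEAs; fitted for loss of signal so actives lower synchrony relative to DMSO.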 In outline: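 Rat cortical cultures, DIV 13/15; spikes detected at 8x rms noise, 300-5000 Hz band-pass. Compound 0.03-40 uM, ≥3 wells; 40-min pre- and post-exposure recordings, 37 C. Readout: % change in synchrony index; loss-of-signal fit vs DMSO.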
In test [6] the target is Estrogen receptor (Homo sapiens) (UniProt P03372). The test can be described thus: CCTE_Deisenroth_AIME_384WELL_LUC_Active: CCTE's 384-well Estrogen Receptor Transactivation Assay with AIME metabolic competence (ERTA luciferase; metabolism positive), Deisenroth Lab (AID 2284030; active = hit-call score of the fitted dose curve at least 0.9, where 1 is the maximum). Put shortly: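 VM7Luc4E2 breast cells were given, for 24 hours, medium pre-incubated for 2 hours with parent chemical (0.002-200 uM, 10 concentrations) and alginate-encapsulated phenobarbital/beta-naphthoflavone-induced rat hepatic S9. Luciferase gain of signal was fitted against 17beta-estradiol; n=4 or more.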
Estrogen receptor (Homo sapiens), sequence (P03372 whole entry, looked up): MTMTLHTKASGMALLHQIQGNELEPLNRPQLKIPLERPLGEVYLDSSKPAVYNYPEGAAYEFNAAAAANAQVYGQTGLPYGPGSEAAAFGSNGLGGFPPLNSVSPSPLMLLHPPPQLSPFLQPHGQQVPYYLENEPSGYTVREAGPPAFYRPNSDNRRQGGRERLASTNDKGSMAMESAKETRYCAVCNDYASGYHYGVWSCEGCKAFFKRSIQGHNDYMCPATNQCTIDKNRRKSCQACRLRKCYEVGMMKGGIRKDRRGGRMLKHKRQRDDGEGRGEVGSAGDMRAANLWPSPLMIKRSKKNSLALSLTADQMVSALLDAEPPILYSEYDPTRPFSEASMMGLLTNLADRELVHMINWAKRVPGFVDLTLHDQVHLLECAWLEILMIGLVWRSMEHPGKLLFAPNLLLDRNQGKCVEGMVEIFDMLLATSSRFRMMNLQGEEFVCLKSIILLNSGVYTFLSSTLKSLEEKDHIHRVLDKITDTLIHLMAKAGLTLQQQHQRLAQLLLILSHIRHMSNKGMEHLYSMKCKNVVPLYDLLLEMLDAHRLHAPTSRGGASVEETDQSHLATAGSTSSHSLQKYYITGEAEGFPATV

Test [7] in a line: CCTE_Deisenroth_AIME_384WELL_CTox_Active: Cytotoxicity Assessment (CTOX) in CCTE's 384-well Estrogen Receptor Transactivation Assay with AIME metabolic competence (metabolism positive), Deisenroth Lab (AID 2284037; active = hit-call score of the fitted dose curve at least 0.9, where 1 is the maximum;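 also: chemicals first conditioned 2 h by alginate-bound induced rat liver S9 before cells; activity means signal loss indicating cell death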). Put shortly: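 VM7Luc4E2 breast cells received medium pre-incubated 2 h with chemical over alginate microspheres holding induced male Sprague Dawley rat liver S9; viability read 24 h later by protease-substrate fluorescence. Loss of signal, bidirectional fit, 0.002–200 uM.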

The nature of test [8]: CCTE_Shafer_MEA_dev_firing_rate_mean: CCTE's Neural Network Formation Assay for Mean Firing Rate, Shafer Lab (AID 2284031).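 As to AC50: curve fitted for loss of firing so AC50 reflects decreased mean firing rate.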 Put shortly: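 Read-out: spike count/recording length, averaged over active electrodes, then AUC across days 5, 7, 9, 12. Rat cortical cultures on MEA; continuous 12-day exposure, media and treatment renewed DIV 5, 9; DMSO baseline.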
Test [9] in a line: CCTE_Shafer_MEA_dev_per_burst_spike_percent: CCTE's Neural Network Formation Assay for Percent of Spikes in a Burst, Shafer Lab (AID 2284032).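 As to AC50: fitted as a decrease in burst spike percentage below DMSO baseline.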 In outline:
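Value is trapezoidal AUC over recordings on days 5, 7, 9 and 12 of the well-mean fraction of spikes falling in single-electrode bursts; rat cortical cultures exposed continuously from plating, treatment renewed DIV 5 and 9, fitted downward against DMSO.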

A short description of test [10]: CCTE_Deisenroth_AIME_384WELL_CTox_Inactive: Cytotoxicity Assessment (CTOX) in CCTE's 384-well Estrogen Receptor Transactivation Assay without AIME metabolic competence (metabolism negative), Deisenroth Lab (AID 2284039; active = hit-call score of the fitted dose curve at least 0.9, where 1 is the maximum;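 also: cell viability via live-cell protease substrate cleaved to fluorescent probe; cells exposed 24 h to medium preincubated 2 h with alginate-water beads without S9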). Put shortly: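 Fluorescence from a live-cell protease substrate, read after 24 h in VM7Luc4E2 cells, indicated viability. Test medium came from a 2 h AIME step without hepatic S9 (alginate-water microspheres); concentrations spanned 0.002 - 200 uM, single technical replicate per run.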

As a reminder, the AC50 is the concentration giving half of the maximal activity seen. Regarding `CCCN(CCC)c1c([N+](=O)[O-])cc(C(F)(F)F)cc1[N+](=O)[O-]`, the AC50 in test [1] is 8.36 µM (active); in [2] it was 20 µM (active). For the same compound, the call in [3], in test [4], in test [5] and in [6] was inactive.
In the case of `N#Cc1c(Cl)c(Cl)c(Cl)c(C#N)c1Cl`, the result in test [1], in test [3], in test [4] and in test [5] was inactive. For the same compound, the AC50 in [2] is 7.17 µM (active).
For `CNC(=O)/C=C(\C)OP(=O)(OC)OC`, the result in [1], in test [2], in test [3], in [4], in test [5] and in test [6] was inactive. Also, the compound was called inactive in test [7].
`O=[N+]([O-])/N=C1\NCCN1Cc1ccc(Cl)nc1`: the compound was classed as inactive in test [1], in [2], in test [3], in test [4], in test [5] and in test [8]. Further, the compound was classed as inactive in test [9].
Consider `CC(C)OC(=O)Nc1cccc(Cl)c1`, for which the AC50 in test [1], in test [2], in [4] and in test [5] was 20 µM (active) throughout. Moreover, the compound was classed as inactive in test [3].
Regarding `Oc1cc(Cl)ccc1Oc1ccc(Cl)cc1Cl`, the outcome in test [1], in test [3] and in test [10] was inactive. Moreover, the AC50 is 5 µM (active) in test [2]; 20 µM (active) in test [4]; 5 µM (active) in test [5]; 10 µM (active) in [8]; 10.2 µM (active) in [9].
Take `CC1(C)C(C=C(Cl)Cl)C1C(=O)OC(C#N)c1ccc(F)c(Oc2ccccc2)c1` (stereo not drawn): the AC50 in test [1] was 66.4 nM (active) and 796 nM (active); in test [2], 171 nM (active) and 612 nM (active); in test [3], 20.3 nM (active) and 102 nM (active); in [4] it was 15 µM (active); in [5] it was 117 nM (active) and 558 nM (active); in [8] it was 1.15 µM (active) and 9.57 µM (active). Also, in test [9], the AC50 is 2.63 µM (active) and 27.9 µM (active) and 19.5 µM (active). For the same compound, the outcome in test [4] and in test [8] was inactive.
On to `N#CN`, for which the compound was classed as inactive in test [1], in test [2], in [3], in test [4] and in [5].
For the compound `CCC(C)Nc1c([N+](=O)[O-])cc(C(C)(C)C)cc1[N+](=O)[O-]` (stereo not drawn), the outcome in test [1], in test [2], in test [3], in test [4], in test [5] and in test [7] was inactive. In test [10], the outcome was inactive. Besides, in [6], the AC50 was 11.1 µM (active).
As for `C[C@H]1[C@H](c2ccc(Cl)cc2)SC(=O)N1C(=O)NC1CCCCC1`, the call in [1], in test [2], in [3], in [6], in [7] and in test [10] was inactive. Further, the AC50 is 23.5 µM (active) in [4] and 20 µM (active) in [5].
On to `CCC(C)(C)C(=O)OC1=C(c2ccc(Cl)cc2Cl)C(=O)OC12CCCCC2`, for which the result in [1], in test [2], in test [3], in test [4], in test [5] and in test [8] was inactive. Besides, in [9], the result was inactive. For the same compound, the values for the AC50 in test [3], in test [4] and in test [5] were 20 µM (active), 0.106 µM (active) and 5.2 µM (active), respectively.
Turning to `CC(C)N(C(=O)COc1nnc(C(F)(F)F)s1)c1ccc(F)cc1`, the compound was classed as inactive in test [1], in [2], in test [3], in test [5], in [6] and in [8]. The compound was called inactive in test [9] and in test [10]. For the same compound, the AC50 was 5 µM (active) in test [2]; 20 µM (active) and 10.9 µM (active) in test [4]; 15 µM (active) in test [5].
`OCCOc1ccccc1`: the AC50 in test [6] was 34 µM (active). In addition, the compound was classed as inactive in [7] and in test [10].
Take `COP(=S)(OC)Oc1ccc([N+](=O)[O-])cc1`: the outcome in test [8] and in test [9] was inactive.
As for `CCc1ccc(C(=O)NN(C(=O)c2cc(C)cc(C)c2)C(C)(C)C)cc1`, the compound was called inactive in test [6], in [7] and in test [10].
Consider `COP(=S)(OC)Oc1ccc(SC)c(C)c1`, for which the result in [1], in test [2] and in test [3] was inactive. Further, the AC50 in [4] is 31.2 µM (active); in [5], 29.1 µM (active).
For the compound `CCOCN(C(=O)CCl)c1c(C)cccc1CC`, the compound was classed as inactive in test [7].
